This note sets out measurements from article PMC8384837, “Expanding the binding specificity for RNA recognition by a PUF domain”.

Assay in all cases: yeast three-hybrid, YBZ-1, SC-Leu-His + 0.5 mM 3-AT, 4 days
Holding throughout (details): tags: N-Gal4 AD-HA kept; label: inside an RPR1-promoter hybrid RNA with tandem MS2 sites; ssRNA

The target of one assay is PUM1 PUF domain R7-KRT (Homo sapiens, UniProt Q14671 828-1176, S1079K;N1080R;E1083T). The procedure, abridged: (§1)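 Sequencing with Illumina followed PCR amplification of the repeat regions from transformants grown four days on SC-Leu (input) or SC-Leu-His + 0.5 mM 3-AT (selection). The transformants were strain YBZ-1 with a LexA–MS2 coat fusion and a HIS3 reporter, carrying Pumilio-1 PUF domain libraries and matching RNA elements. The interaction score is the log change in variant frequency from input to selection, computed in log2 with a pseudocount of 1 for absent variants.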

The target of a further assay is PUM1 PUF domain R8-KQR (Homo sapiens, UniProt Q14671 828-1176, N1122K;Y1123Q;Q1126R). Summed up: as §1
Another assay deals with PUM1 PUF domain R1-KQN (Homo sapiens, UniProt Q14671 828-1176, S863K;R864Q;Q867N). The procedure, abridged: as §1

Turning to “GGCUAGAACUAGUGGAUCCCCCGGCGCCCGGCGGCUCGAGCCCGGGUAAGUCUAAAUAGUCUGCAUGCCGCCGGGCGCCAUGCCUGCAGGUCGACUCUAGAAAACAUG”, the binding signal in the assay with PUM1 PUF domain R7-KRT is 4.64 log2 enrichment (interaction score). Consider “GGCUAGAACUAGUGGAUCCCCCGGCGCCCGGCGGCUCGAGCCCGGGUAAGCGUAAAUAGUCUGCAUGCCGCCGGGCGCCAUGCCUGCAGGUCGACUCUAGAAAACAUG”, for which the binding signal with PUM1 PUF domain R8-KQR was 2.27 log2 enrichment (interaction score). As for “GGCUAGAACUAGUGGAUCCCCCGGCGCCCGGCGGCUCGAGCCCGGGUAAGUGUAAAUGGUCUGCAUGCCGCCGGGCGCCAUGCCUGCAGGUCGACUCUAGAAAACAUG”, the binding signal with PUM1 PUF domain R1-KQN was 2.83 log2 enrichment (interaction score).
